# Measurements: the supplement of paper PMC8728848
# Shown is part of a subset that was picked to be rich in the strongest signals.
# B1: HysACBM (Streptococcus pneumoniae), Q54873 (protein)
# chain: KNLVENGDFGQTEDGSSPWTGSKAQGWSAWVDQKNSADASTRVIEAKDGAITISSHEKLRAALHRMVPIEAKKKYKLRFKIKTDNKIGIAKVRIIEESGKDKRLWNSATTSGTKDWQTIEADYSPTLDVDKIKLELFYETGTGTVSFKDIELVEVADQLS
# Legend:
# Test in all cases: glycan array binding signal (z-score within array); higher = stronger binding
# Conditions in all cases: glycan notation: IUPAC condensed, linker removed
# 3dGal(b1-4)Glc = target: 3dGal(b1-4)Glc
# Procedure, shortened: (§1)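 The binding signal is a Z-score computed within each array. Data were drawn from 3228 arrays in the Consortium for Functional Glycomics database, restricted to those with a known protein sequence. Scores were averaged over arrays of the same protein sequence at different concentrations or buffers, and over linkers, and negative values can be taken as non-binding.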
# [1] = target: Ara(a1-5)Ara(a1-5)Ara(a1-5)Ara(a1-5)Ara(a1-5)Ara(a1-5)Ara
# Procedure, shortened: as §1
# [2] = target: Fuc(a1-2)Gal(b1-3)[Fuc(a1-4)]GlcNAc(b1-3)[Fuc(a1-3)[Gal(b1-4)]GlcNAc(b1-6)]Gal(b1-4)Glc
# Procedure, shortened: as §1
# [3] = target: Fuc(a1-3)[3dGal(b1-4)]Glc
# Procedure, shortened: as §1
# [4] = target: Fuc(a1-3)[Gal(b1-4)]GlcNAc(b1-3)Gal(b1-4)[Fuc(a1-3)]Glc
# Procedure, shortened: as §1
# Gal(a1-4)Gal(b1-4)GlcNAc = target: Gal(a1-4)Gal(b1-4)GlcNAc
# Procedure, shortened: as §1
# [5] = target: Gal(b1-3)GalNAc(b1-4)Gal(b1-4)Glc
# Procedure, shortened: as §1
# Gal(b1-4)GlcNAc(b1-3)Fuc = target: Gal(b1-4)GlcNAc(b1-3)Fuc
# Procedure, shortened: as §1
# [6] = target: Gal(b1-4)GlcNAc(b1-3)Gal(b1-4)Glc
# Procedure, shortened: as §1
# Gal(b1-6)GalNAc = target: Gal(b1-6)GalNAc
# Procedure, shortened: as §1
# GalNAc(b1-4)Gal(b1-4)Glc = target: GalNAc(b1-4)Gal(b1-4)Glc
# Procedure, shortened: as §1
# [7] = target: Glc(a1-4)Glc(a1-4)Glc(a1-4)Glc(a1-4)Glc(a1-4)Glc(a1-4)Glc(a1-4)Glc
# Procedure, shortened: as §1
# Glc(a1-6)Glc = target: Glc(a1-6)Glc
# Procedure, shortened: as §1
# [8] = target: Glc(a1-6)Glc(a1-4)Glc(a1-4)Glc
# Procedure, shortened: as §1
# [9] = target: Glc(a1-6)Glc(a1-6)Glc(a1-6)Glc
# Procedure, shortened: as §1
# [10] = target: Glc(a1-6)Glc(a1-6)Glc(a1-6)Glc(a1-6)Glc
# Procedure, shortened: as §1
# [11] = target: Glc(b1-6)Glc(b1-6)Glc(b1-6)Glc(b1-6)Glc(b1-6)Glc(b1-6)Glc(b1-6)Glc
# Procedure, shortened: as §1
# GlcA(b1-3)Gal = target: GlcA(b1-3)Gal
# Procedure, shortened: as §1
# [12] = target: GlcA(b1-3)GlcNAc(b1-4)GlcA(b1-3)GlcNAc(b1-4)GlcA(b1-3)GlcNAc(b1-4)GlcA(b1-3)GlcNAc(b1-4)GlcA(b1-3)GlcNAc(b1-4)GlcA(b1-3)GlcNAc(b1-4)GlcA(b1-3)GlcNAc
# Procedure, shortened: as §1
# [13] = target: GlcNAc(b1-2)Man(a1-3)[GlcNAc(b1-2)Man(a1-6)]Man
# Procedure, shortened: as §1
# [14] = target: GlcNAc(b1-2)[GlcNAc(b1-4)]Man(a1-3)[GlcNAc(b1-2)[GlcNAc(b1-6)]Man(a1-6)]Man(b1-4)GlcNAc(b1-4)GlcNAc
# Procedure, shortened: as §1
# GlcNAc(b1-3)Fuc = target: GlcNAc(b1-3)Fuc
# Procedure, shortened: as §1
# [15] = target: GlcNAc(b1-3)[GlcNAc(b1-6)]Gal
# Procedure, shortened: as §1
# [16] = target: HexA6S(a1-4)GlcNS6S(a1-4)IdoA2S(a1-4)GlcNS6S(a1-4)IdoA2S(a1-4)GlcNS6S(a1-4)IdoA2S(a1-4)GlcNS6S(a1-4)IdoA2S(a1-4)GlcNS6S(a1-4)IdoA2S(a1-4)GlcNS6S(a1-4)IdoA2S(a1-4)GlcNS6S
# Procedure, shortened: as §1
# [17] = target: Kdn(a2-3)Gal(b1-3)GalNAc(b1-4)[Kdn(a2-3)]Gal(b1-4)Glc
# Procedure, shortened: as §1
# Kdn(a2-6)Gal = target: Kdn(a2-6)Gal
# Procedure, shortened: as §1
# [18] = target: Man(a1-3)Man(a1-6)[Man(a1-3)]Man(b1-4)GlcNAc(b1-4)GlcNAc
# Procedure, shortened: as §1
# Neu(a2-6)Gal(b1-4)Glc = target: Neu(a2-6)Gal(b1-4)Glc
# Procedure, shortened: as §1
# [19] = target: Neu5Ac(a2-3)4dGal(b1-4)[Fuc(a1-3)]GlcNAc(b1-3)Gal
# Procedure, shortened: as §1
# [20] = target: Neu5Ac(a2-3)6dGal(b1-4)[Fuc(a1-3)]GlcNAc(b1-3)Gal
# Procedure, shortened: as §1
# [21] = target: Neu5Ac(a2-3)Gal(b1-3)GalNAc6S(b1-4)Gal(b1-4)Glc
# Procedure, shortened: as §1
# [22] = target: Neu5Ac(a2-3)Gal(b1-3)GlcNAc(b1-3)[Fuc(a1-3)[Gal(b1-4)]GlcNAc(b1-6)]Gal(b1-4)Glc
# Procedure, shortened: as §1
# [23] = target: Neu5Ac(a2-3)Gal(b1-3)[Neu5Ac(a2-6)]GalNAc(b1-4)Gal(b1-4)Glc
# Procedure, shortened: as §1
# [24] = target: Neu5Ac(a2-3)Gal(b1-4)[Fuc(a1-3)]Glc
# Procedure, shortened: as §1
# [25] = target: Neu5Ac(a2-3)[GalNAc(b1-6)]Gal(b1-4)Glc
# Procedure, shortened: as §1
# [26] = target: Neu5Ac(a2-6)Gal(b1-4)GlcNAc(b1-3)[Neu5Ac(a2-6)Gal(b1-4)GlcNAc(b1-6)]Gal(b1-4)Glc
# Procedure, shortened: as §1
# Neu5Ac(a2-6)Glc6S = target: Neu5Ac(a2-6)Glc6S
# Procedure, shortened: as §1
# Neu5Ac(a2-6)GlcNAc6S = target: Neu5Ac(a2-6)GlcNAc6S
# Procedure, shortened: as §1
# [27] = target: Xyl(b1-2)[Man(a1-3)][Man(a1-6)]Man(b1-4)GlcNAc(b1-4)[Fuc(a1-3)]GlcNAc
# Procedure, shortened: as §1
binder,measurement,setting,value
B1,glycan array binding signal (z-score),3dGal(b1-4)Glc,-0.091
same,glycan array binding signal (z-score),[1],-0.091
same,glycan array binding signal (z-score),[2],0.584
same,glycan array binding signal (z-score),[3],-0.091
same,glycan array binding signal (z-score),[4],0.007
same,glycan array binding signal (z-score),Gal(a1-4)Gal(b1-4)GlcNAc,-0.091
same,glycan array binding signal (z-score),[5],0.174
same,glycan array binding signal (z-score),Gal(b1-4)GlcNAc(b1-3)Fuc,0.281
same,glycan array binding signal (z-score),[6],-0.091
same,glycan array binding signal (z-score),Gal(b1-6)GalNAc,-0.064
same,glycan array binding signal (z-score),GalNAc(b1-4)Gal(b1-4)Glc,0.321
same,glycan array binding signal (z-score),[7],0.776
same,glycan array binding signal (z-score),Glc(a1-6)Glc,-0.091
same,glycan array binding signal (z-score),[8],-0.059
same,glycan array binding signal (z-score),[9],-0.091
same,glycan array binding signal (z-score),[10],-0.091
same,glycan array binding signal (z-score),[11],-0.091
same,glycan array binding signal (z-score),GlcA(b1-3)Gal,0.267
same,glycan array binding signal (z-score),[12],21.5
same,glycan array binding signal (z-score),[13],-0.091
same,glycan array binding signal (z-score),[14],0.264
same,glycan array binding signal (z-score),GlcNAc(b1-3)Fuc,-0.05
same,glycan array binding signal (z-score),[15],-0.091
same,glycan array binding signal (z-score),[16],-0.091
same,glycan array binding signal (z-score),[17],-0.091
same,glycan array binding signal (z-score),Kdn(a2-6)Gal,-0.091
same,glycan array binding signal (z-score),[18],-0.091
same,glycan array binding signal (z-score),Neu(a2-6)Gal(b1-4)Glc,0.823
same,glycan array binding signal (z-score),[19],-0.091
same,glycan array binding signal (z-score),[20],-0.045
same,glycan array binding signal (z-score),[21],-0.091
same,glycan array binding signal (z-score),[22],-0.091
same,glycan array binding signal (z-score),[23],-0.054
same,glycan array binding signal (z-score),[24],-0.091
same,glycan array binding signal (z-score),[25],-0.091
same,glycan array binding signal (z-score),[26],-0.091
same,glycan array binding signal (z-score),Neu5Ac(a2-6)Glc6S,-0.091
same,glycan array binding signal (z-score),Neu5Ac(a2-6)GlcNAc6S,-0.091
same,glycan array binding signal (z-score),[27],-0.091
